Data published in PubChem BioAssay (NCATS).
Inconclusive results are not listed. Active and inactive are the calls of the source. The call rests on the fitted dose curve; in most records, active means well fitted inhibition curve with a large enough effect; inconclusive means small, poorly fitted or top-dose-only effect, or effect the other way; inactive means flat fitted curve, though single readings scatter.

Assay: qHTS for Inhibitors of Plasmodium falciparum (CP250) proliferation (AID 504320)
Conditions: P. falciparum CP250 in erythrocytes, SYBR Green DNA, 72 h; series mostly up to 6.7 µM; activity change, negative = inhibition: at the top concentration
Source text: Plasmodium falciparum is a virulent malarial parasite that kills 1-2 million people worldwide each year. Malaria not only inflicts tremendous suffering and morbidity on the human population, but has dramatically influenced the course of civilization with profound sociological and economic implications (Shah, S. 2010). Transmitted by mosquitoes, the sporozoite form of the parasite enters the blood stream to infect hepatocytes, where they become merozoites that infect red blood cells (erythrocytes). Within erythrocytes, merozoites begin a […] cycle of growth and division, after which the parasite is released to infect new red blood cells. Gametocytes, which form within erythrocytes as well, circulate in the bloodstream and are ingested by the mosquito, thereby completing the life cycle (see CDC website). To profile malarial lines for differential chemical responses and to identify inhibitors of malarial growth, an assay that measures P. falciparum growth and replication within erythrocytes was employed. This assay uses a DNA binding fluorescent dye (SYBR Green) to detect parasite DNA following cell lysis. Because mature erythrocytes lack DNA, only Plasmodium-derived DNA is detected. The P. falciparum line cp250, derived from a malarial isolate from Cambodia, (Mu, J., et al. 2010) was added to the panel of lines, Dd2, HB3, 7G8 and GB4 in this study. Laboratory of Assay Development and Screening Technology [ADST] and NIH Chemical Genomics Center [NCGC] Boston University, Chemistry Department, Center for Chemical Methodology and Library Development [CMLD-BU] NIH National Institute of Allergy and Infectious Diseases [NIAID]
ADST Assay Protocol Summary: The 1536-well SYBR Green viability assay was based on the method of Bennett et al (2004) and described previously in 1536-well format (Yuan J., et al. 2009). For screening 3 ul culture medium was dispensed into 1536 well black clear bottom plates (Aurora Biotechnologies) using a Multidrop Combi (Thermo Fisher Scientific Inc.), 23 nL compounds in DMSO were added by a pin transfer (Cleveland, P.H. and Koutz, P.J, 2005) using a pin tool-based delivery system (Kalypsys), and 5 ul of erythrocytes infected with P. falciparum one of five lines (cp250, Dd2, HB3, 7G8 or GB4, 0.3% parasitemia, 2.5% hematocrit final concentration) were added. The plates were incubated at 37C in a humidified incubator in 5% CO2 for 72 h, and 2 ul lysis buffer (20 mM Tris HCl, 10 mM EDTA, 0.16% saponin, 1.6% triton X, 10X SYBR Green I (supplied as 10,000X final concentration by Invitrogen) was added to each well. The plates were mixed for 25 sec with gentle shaking and incubated overnight at room temperature in the dark. The following morning, fluorescence intensity at 485(14) nm excitation and 535(25) nm emission wavelengths was measured on an EnVision (Perkin Elmer) plate reader. Plate reads were normalized relative to the control inhibitor (0.29 uM artemisinin) and vehicle (DMSO) wells present on each plate and then corrected by an algorithm using vehicle-only control plates at the beginning and end of the compound plate stack. References Shah, S. (2010). The Fever: how malaria has ruled humankind for 500,000 years. New York, Sarah Crichton Books. CDC web site, http://www.cdc.gov/malaria/about/biology/index.html Mu, J., Myers, R.A., Jiang, H., Liu, S., Ricklefs, S., Waisberg, M., Chotivanich, K., Wilairatana, P., Krudsood, S., White, N.J., et Plasmodium falciparum genome-wide scans for positive selection, recombination hot spots and resistance to antimalarial drugs Nature Genetics 2010, 42, pp 268-271 Bennett TN, Paguio, M., Gligorijevic, B., Seudieu, C., Kosar, A. D., Davidson, E., and Roepe, P. D. Novel, rapid, and inexpensive cell-based quantification of antimalarial drug efficacy Antimicrobial Agents Chemother. 2004, 48(5): pp 1807-10 Yuan J, Johnson RL, Huang RL, Wichterman J, Jiang HY, Hayton K, Fidock DA, Wellems TE, Inglese J, Austin CP, Su XZ. […]

Activity change, negative = inhibition, inactive:
CC1(O)C(=O)C=C2C=C3CCCN3C=C2C1=O (stereo not given) 4.81%
C=CCC(C)(NCc1ccccc1)C(=O)OCC (stereo not given) -0.2%
C=CCC(O)(C#Cc1ccccc1)c1ccccc1 (stereo not given) -3.14%
COC(=O)[C@@H]1[C@@H](c2ccccc2)NC(=O)N(Cc2ccccc2)[C@@H]1C -4.43%
CC[C@H](C)[C@@H](NC(=O)O[C@H]1C(=O)c2ccc(OC)cc2O[C@@H]1c1ccc2c(c1)OCO2)C(=O)OC -2.26%
C#CCN1C(=O)[C@]2(OCCC=C[C@H]2C)c2c(Br)cccc21 -5.62%
COc1cccc(CO[C@H]2C=C[C@@H](c3ccccc3)O[C@H]2CBr)c1 0.289%
Cc1cccc(C)c1Nc1oc(-c2ccccc2)nc1-c1ccccc1F -18.3%
C=C(C(C)=O)C(O)c1ccc(Cl)cc1 (stereo not given) 2.41%
COC(=O)[C@H](COC(C)(C)C)NC(=O)O[C@@H]1C(=O)c2cc(OC)ccc2O[C@H]1c1cccc(OC)c1 0.424%
Cc1cc2c(c(=O)n1Cc1ccccc1)[C@H]1O[C@](c3ccsc3)(Cc3ccccc31)O2 1%
O=C1C2=C(C(=O)c3ccccc31)[C@H]1O[C@](CCCCN3C(=O)c4ccccc4C3=O)(Cc3ccccc31)O2 -18.3%
COC(=O)N[C@H](CC(C)=O)c1cccc(F)c1 3.94%
C=CCOC(=O)NC(c1ccc(F)c(F)c1)C(C(C)=O)C(=O)OC (stereo not given) 3.91%
O=S(=O)(CCc1ccccc1)c1ccccc1 -0.17%
COc1ccc(NC2=CC(c3ccccc3)N(c3ccc(OC)cc3)C2=O)cc1 (stereo not given) 7.08%
C=CC[C@@]1(c2ccc(Br)cc2OC)Oc2ccccc2-c2nccnc21 0.189%
C=CC[C@@H]1C=C[C@@H](Oc2ccc(OC)cc2)[C@H](COC(=O)c2ccc(Br)cc2)O1 1.36%
COC(=O)CC=C1c2ccccc2OC[C@@H](OC)[C@H]1C -1.58%
COC(=O)C1=C[C@]2(c3ccccc3C[C@H](OC)[C@@H]2C)[C@H]2C=C[C@H]1C2 0.753%
CC12C=C(C=CCCc3ccco3)C(C)(C1)[C@H](CCc1ccco1)CC2=O (stereo not given in full) 4.83%
C[C@H]1C(C(=O)N2CCCC2)=Cc2[nH]c(=O)[nH]c2C=C1c1ccccc1 -1.2%
CCN1C(=NCc2ccccc2)NC(c2cccc(C(F)(F)F)c2)C(C(=O)OC)=C1C (stereo not given) -20.7%
CC(=O)OC[C@H]1O[C@H](CCON=C(C)CCN2CCc3nc(-c4ccccc4)c(-c4ccccc4)cc3C2)C=C[C@H]1OC(C)=O -17.2%
CCN1C(=NCCc2ccc(Br)cc2)N[C@@H](c2ccccc2)[C@H](C(=O)OC)[C@H]1C -3.23%
CC(C)=NOCc1ccc(-c2cn([C@@H]3COC[C@@H]3O)nn2)cc1 4.09%
COc1cc2c(cc1OC)C1OC(c3ccsc3)(C2)Oc2cc(C)oc(=O)c21 (stereo not given) 4.91%
C=C[C@H](C)[C@](C)(O)c1ccccc1 5.96%
C[C@@H]1C=CCC(=O)N[C@@H](c2ccc3ccccc3c2)[C@H](C)C=CCC(=O)N[C@@H]1c1ccc2ccccc2c1 -19.7%
COc1ccc2c(c1)O[C@H](c1ccc3c(c1)OCO3)[C@@H](OC(=O)Nc1ccc(C)c(Br)c1)C2=O 3.05%
COC(=O)NC(CCc1ccccc1)C(C(=O)OC)C(=O)OC (stereo not given) -3.09%
CC1=C[C@H]2c3ccccc3C[C@H]2CO[C@]12C(=O)N(Cc1ccc(Br)cc1)c1ccccc12 -17.8%
COCC=CC1=CC2=CC(=O)C(C)(OC(=O)c3cnc4ccccc4n3)C(=O)C2=CN1CCc1c[nH]c2ccccc12 (stereo not given) -0.85%
COC(=O)N[C@H](CC(C)=O)c1ccc2c(c1)OCO2 1.2%
COc1cccc([C@@H]2[C@@H](C)CC[C@@H]3C(=O)NC[C@H](O)CN32)c1 6.31%
CCOC(=O)C1(C(=O)OCC)Cc2ccc(C(C)=O)cc2C1 0.675%

Potency, inactive:
COC(=O)CCCC1=CC2=C(c3ccccc3)C(=O)C(C)(OC(=O)C3CCCC3)C(=O)C2=CN1C1CCCCC1 (stereo not given)
COc1ccc(-c2nc3c(c4c2C[C@H](c2ccccc2)OC4)CN(S(=O)(=O)c2ccc(NC(C)=O)cc2)CC3)c(C)c1
CC1(OC(=O)C2CCCC2)C(=O)C=C2C=C(c3ccsc3)N(CCN3CCOCC3)C=C2C1=O (stereo not given)
C=CC1=C2C=C(C3CC3)N(CCOC)C=C2C(=O)C(C)(OC(=O)c2ccco2)C1=O (stereo not given)
